Test results published in PubChem BioAssay (NCI).
Compounds without any hit were thinned out: in the full panel of roughly 79,000, 15% have a hit. Cut-off read from the data, not from the text of the source: active = growth inhibition above about 70%; inactive = the rest.

What was measured:
[1] = NCI Yeast Anticancer Drug Screen. Data for the rad50 strain (AID 155);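 note: 0% = growth of vehicle-only cultures of the same strain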; conditions: S. cerevisiae rad50 strain growth inhibition; at 50.0 µM; stronger effect = higher value
Method in brief: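 Growth of the mutant yeast was measured after compound exposure and referenced to vehicle-treated cultures.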

[2] = NCI Yeast Anticancer Drug Screen. Data for the mec2-1 strain (AID 157); conditions: S. cerevisiae mec2-1 strain, at 50.0 µM, stronger effect = higher value
Method in brief: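 mec2-1 yeast strain, carrying an alteration in DNA damage repair or cell cycle control, was exposed to compounds; growth inhibition was measured relative to vehicle-treated controls.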

[3] = NCI Yeast Anticancer Drug Screen. Data for the sgs1 mgt1 strain (AID 161);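 note: 0% = growth of cultures given vehicle only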; conditions: S. cerevisiae sgs1 mgt1 strain, at 50.0 µM, stronger effect = higher value
Method in brief: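 Compounds are added to genetically altered yeast, and growth is compared with cultures given vehicle alone to give percent inhibition.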

[4] = NCI Yeast Anticancer Drug Screen. Data for the cln2 rad14 strain (AID 165);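 note: 0% = growth equal to vehicle treated cultures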; conditions: S. cerevisiae cln2 rad14 strain, at 50.0 µM, stronger effect = higher value
Method in brief: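 Yeast carrying cln2 and rad14 alterations (cell cycle control and DNA damage repair) were exposed to compounds. Growth inhibition was measured against vehicle-treated controls.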

[5] = NCI Yeast Anticancer Drug Screen. Data for the bub3 strain (AID 167); conditions: S. cerevisiae bub3 mutant strain, at 50.0 µM, stronger effect = higher value
Method in brief: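 Whole-cell yeast assay. The mutant strain was incubated with compounds, and growth inhibition was determined by comparison with vehicle-treated cells.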

[6] = NCI Yeast Anticancer Drug Screen. Data for the mlh1 rad18 strain (AID 175); conditions: S. cerevisiae mlh1 rad18 strain growth inhibition; at 50.0 µM; stronger effect = higher value
Method in brief: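 Growth inhibition of the yeast strain was measured after compound exposure and expressed relative to vehicle-treated controls. The strain carries defined defects in DNA damage repair.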

Measured: growth inhibition

c1ccc(C2CCCN2)cc1 (stereo not drawn)
inactive: [1] 6% | [2] -12.4% | [3] -11% | [4] 6.25% | [5] -1.4% | [6] 4%

O=C1CC23CC(=O)CC2(C1)c1ccccc1C3=O (stereo not drawn)
inactive: [1] 11.1% | [2] -11.8% | [3] 4.65% | [4] 6.2% | [5] 3.05% | [6] 13.7%

O=S(=O)([O-])c1ccc2c[n+]3ccccc3cc2c1
inactive: [1] -16.1% | [2] 5% | [3] -0.95% | [4] -44.6% | [5] 6.1% | [6] -10.3%

Cc1cc(=O)[nH]c(Nc2nc3ccccc3[nH]2)n1
inactive: [1] 1.1% | [2] -0.75% | [3] 6.7% | [4] 20.8% | [5] -1.4% | [6] 5.9%

COc1ccc(C2=C(Cl)c3cc(OC)c(OC)cc3C2=O)cc1OC
inactive: [1] 0.75% | [2] -7.1% | [3] -7.05% | [4] -18.9% | [5] -9.85% | [6] 2.4%

CC1(c2cccs2)C(=O)NC(=O)N1C(=O)CCl (stereo not drawn)
inactive: [1] 6.8% | [2] 4.55% | [3] -6.65% | [4] -2.75% | [5] 9.3% | [6] 5.55%

CCCCCCC(C)(C)NC(N)=O
inactive: [1] -9.4% | [2] 4.4% | [3] -4.5% | [4] 16.8% | [5] 3.75% | [6] -11.8%

COc1ccc2cc(C(=O)CCC(=O)O)ccc2c1
inactive: [1] 2.7% | [2] -35% | [3] -16.4% | [4] -21.3% | [5] -38.5% | [6] 0.25%

COC(=O)NCCCCl
inactive: [1] 5.25% | [2] -10.7% | [3] 3.5% | [4] -14.2% | [5] -0.3% | [6] 3.15%

O=C(/C=N/O)Nc1ccccc1I
inactive: [1] 3.95% | [2] -9.95% | [3] 20.4% | [4] 16.6% | [5] 18.1% | [6] -3.5%

O=[S@]1Nc2cc(N=Nc3ccccc3)ccc2S1
inactive: [1] -3.45% | [2] 16.1% | [3] 0.15% | [4] -10.5% | [5] -5.05% | [6] -12.1%

Cn1c(=O)c2[nH]c(C3CCCCCC3)nc2n(C)c1=O
inactive: [1] 13.6% | [2] -9.7% | [3] -9.4% | [4] -4.1% | [5] 7.25% | [6] -1.8%

CN(C)c1ccc(Cc2c[nH]c3ccccc3c2=O)cc1
inactive: [1] 8.4% | [2] 12.8% | [3] 18.8% | [4] 12.2% | [5] 25.1% | [6] 9.65%

N#Cc1ccc(NC(=O)C(CC(=O)OCc2ccccc2)NC(=O)OCc2ccccc2)cc1 (stereo not drawn)
inactive: [1] -2.75% | [2] 4.65% | [3] 3.85% | [4] 7.3% | [5] 50.8% | [6] -8.05%

CC(C)(C)NC(=O)Oc1ccccc1C(N)=O
inactive: [1] 4.4% | [2] -3.45% | [3] -5.2% | [4] -78.4% | [5] 4.9% | [6] -11.7%

CN(C)c1ccc(/C=N/N(Cc2ccccc2)c2ccccc2)cc1
inactive: [1] -14.4% | [2] -29.1% | [3] 3.2% | [4] -11.6% | [5] 11.3% | [6] 10.2%

CC1(c2ccccc2)SCCS1
inactive: [1] 4.9% | [2] 2.05% | [3] -7.7% | [4] -34.3% | [5] -13.9% | [6] -6.4%

O=c1c2ccccc2nnn1OCc1ccccc1
inactive: [1] 24.5% | [2] 3.1% | [3] 11% | [4] -39.5% | [5] -12.3% | [6] 3.95%

CC1=CC(=O)C2CC1C2(C)C (stereo not drawn)
inactive: [1] 6.55% | [2] -0.5% | [3] 0.5% | [4] 4.75% | [5] 4.6% | [6] -5.2%

NNC(=O)c1ccc[n+](CCc2ccccc2)c1
inactive: [1] -1.25% | [2] -8.55% | [3] -34% | [4] -34% | [5] -30.4% | [6] -5.5%

CC(C)CC(C)N=C1CC2CCC1(C)C2(C)C (stereo not drawn)
inactive: [1] -32.3% | [2] -24.6% | [3] -3.35% | [4] -14.2% | [5] -7.15% | [6] -7.05%

CC1=CCCCC1(C)/C(C)=N/Nc1ccc([N+](=O)[O-])cc1[N+](=O)[O-] (stereo not drawn)
inactive: [1] 2.05% | [2] 7.3% | [3] 2.8% | [4] 2.75% | [5] -1.4% | [6] -15.3%

OCC1CC2c3ccccc3C1c1ccccc12 (stereo not drawn)
inactive: [1] -12% | [2] -22.1% | [3] -12.1% | [4] -0.05% | [5] -28.4% | [6] -6.75%

C=C(Br)C[N+](CC)(CC)CC
inactive: [1] -14.3% | [2] -3.3% | [3] -9.4% | [4] 15.8% | [5] -8.85% | [6] -9.25%

COc1cc2c(cc1C/C=C/c1cc(OC)c(OC)c(OC)c1)OCO2
inactive: [1] -1.95% | [2] -3.1% | [3] 22.8% | [4] -1.65% | [5] 8.55% | [6] 12.2%

N#CC1(Cc2ccccc2[N+](=O)[O-])c2ccccc2C2C(N1C(=O)c1ccccc1)C2(Cl)Cl (stereo not drawn)
inactive: [1] -2.5% | [2] 23.7% | [3] 9.7% | [4] -4.3% | [5] 3.15% | [6] 6.95%

Clc1ccc(Cl)s1
inactive: [1] 34.5% | [2] 3.55% | [3] 20.3% | [4] 18.6% | [5] 14% | [6] 26.1%

OC1(C(O)(c2ccc(-c3ccccc3)cc2)c2ccc(-c3ccccc3)cc2)CCCCC1
inactive: [1] -11% | [2] -7.85% | [3] -34% | [4] -14.6% | [5] -26.4% | [6] -0.5%

CN1C(=O)c2ccccc2N(C)C(=O)c2ccccc21
inactive: [1] 0.9% | [2] -15.1% | [3] 11.3% | [4] -2.45% | [5] 4.85% | [6] 12%

Cc1cc2c(cc1C)C(O)CCC(=O)N2 (stereo not drawn)
inactive: [1] 5.55% | [2] 3.7% | [3] 11.7% | [4] 6.85% | [5] 16% | [6] -0.05%

Cn1c(=O)n2n(c1=O)C1C=CC2C2C=C(c3ccccc3)C21 (stereo not drawn)
inactive: [1] -18.4% | [2] -1.35% | [3] -0.8% | [4] 1.75% | [5] 36.5% | [6] 0.3%

O=C(O)Cc1ccc([N+](=O)[O-])cc1
inactive: [1] 21.1% | [2] -11.3% | [3] 36.1% | [4] 15.2% | [5] 12.8% | [6] 4.75%

Cc1ccc(NCC(O)CN2CCOCC2)cc1 (stereo not drawn)
inactive: [1] 34.2% | [2] 14.3% | [3] 27.2% | [4] -8.05% | [5] 6.5% | [6] 36.2%

N#CC(C(=O)CCCC(=O)Nc1ccccc1[N+](=O)[O-])c1ccc(Cl)cc1Cl (stereo not drawn)
inactive: [1] -10.2% | [2] -22.6% | [3] -36.8% | [4] -41.5% | [5] 0.65% | [6] -26.6%

COc1ccc(C#CC(=O)O)c(OC)c1
inactive: [1] -3.15% | [2] -2.1% | [3] 22.9% | [4] -30.6% | [5] -5.45% | [6] -9%

COC(=O)Cc1nc2ccccc2[nH]c1=O
inactive: [1] -1.15% | [2] -3.25% | [3] -10.3% | [4] -29.2% | [5] -16.8% | [6] -5.7%

C/C=N\N1C(=O)c2ccccc2C1=O
inactive: [1] 11.5% | [2] 13.7% | [3] 13.8% | [4] 9.1% | [5] 19.4% | [6] 14.8%

CCNC(=S)NC1CCCCC1
inactive: [1] -8.35% | [2] 5.15% | [3] 3.65% | [4] -4.05% | [5] -13.1% | [6] 12.3%

CC1C(O)CC23COC(=O)C2=CCCC3C1(C)CCC1=CC(=O)OC1 (stereo not drawn)
inactive: [1] -8.6% | [2] -38.9% | [3] -26.2% | [4] -7% | [5] -42% | [6] -20.9%

c1csc(-c2sc(-c3ccsc3)cc2Cc2ccsc2)c1
inactive: [1] -23.1% | [2] -20.1% | [3] -32.9% | [4] -14.4% | [5] -26.6% | [6] -23.3%

CN(C)Cc1cc(N=Nc2c(Cl)cccc2Cl)ccc1O
inactive: [1] 14.4% | [2] 19.8% | [3] 8.35% | [4] 1.95% | [5] 28% | [6] 18.4%

Cc1cc(C)n(/N=C/c2ccccc2)c(=O)c1C#N
inactive: [1] 7.3% | [2] -10.3% | [3] 0.55% | [4] -0.55% | [5] 35.6% | [6] -0.05%

CCOC(=O)C(NC(=O)c1ccccc1)(Nc1ccc(S(=O)(=O)Nc2ncccn2)cc1)C(F)(F)F (stereo not drawn)
inactive: [1] 1.1% | [2] -17.4% | [3] -16.8% | [4] -4.55% | [5] -12.7% | [6] 16.9%
